# Assay results published in PubChem BioAssay (NCATS).
# Results filed as inconclusive are left out. Unmarked numbers belong to inactive results. The call rests on the fitted dose curve; in most records, active means well fitted curve in the direction sought with a large enough effect; inconclusive means small, poorly fitted or top-dose-only effect, or another doubt; inactive means no such curve, though single readings can be large or run the other way.
# Test: Cytometric Cell-Based qHTS for Inhibitors of the mTORC1 Signaling Pathway in MEF (Tsc2-/-, p53-/-) Cells (AID 2660);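 further: Tsc2 and p53 null MEFs carrying empty vector with compound for 24 h; percent of cells above a phospho-rpS6 to PI ratio cutoff in each well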
# Conditions: mTORC1 pathway cytometry; series mostly up to 38.3 µM; activity change, negative = inhibition: at the top concentration
# Text: NIH Molecular Libraries Probe Production Centers Network [MLPCN]
# NIH Chemical Genomics Center [NCGC]
# Assay Submitter (PI): Blenis, John; Hoffman, Greg; Harvard University
# NCGC Assay Overview: The mammalian target of rapamycin (mTOR) is an intracellular serine/threonine kinase Aberrant regulation of mTOR signaling plays a causative role in a number of human diseases, including cancer, benign tumors such as lymphangioleiomyomatosis (LAM) and Tuberous Sclerosis Complex (TSC), and metabolic diseases such as diabetes and obesity. This project aims to identify inhibitors of ribosomal protein S6 (rpS6) phosphorylation. The phosphorylation of rpS6 is a key event downstream of mTOR activation. The assay uses a phospho-specific antibody of phospho-rpS6 to detect inhibitors of mTOR activation. Mutations in the Tsc1 and Tsc2 genes are the underlying genetic lesions responsible for TSC, causing constitutive activation of the mTORC1 pathway and leading to profound effects on cell metabolism. Aberrant metabolism in cancer has recently received significant attention as a target to develop therapeutic agents in the treatment of cancer.1 As Tsc2-/- cells have lost the ability to respond to energy and growth factor deprivation, these cells are unable to properly down regulate cellular biosynthetic processes in response to metabolic stress, and are thus extremely sensitive to glucose deprivation-induced death.2 A central goal of this project is to explore the unique cell survival and metabolic properties of cells with Tsc1 or Tsc2 by screening for compounds that selectively target the Tsc2-/- MEFs by screening both Tsc2-/- and WT MEF cell lines. We hope to better understand these aspects of TSC physiology in order to exploit them for therapeutic benefit.
# NCGC Acumen Assay Protocol Summary:
# For quantitative high throughput analysis of mTORC1 signaling, we developed a cell-based assay for immuno-fluorescence based detection of rpS6 phosphorylation on the Acumen Explorer that will be used a platform for the primary small molecule screen. Mouse embryonic fibroblasts (MEFs) are cultured in 1536-well plates using DMEM + 10% FBS. Twenty-four hrs after plating, test compounds (solubilized in DMSO) are delivered and incubated with the cells for 24 hrs at 37 degree Celsius. Following the incubation, media with compound is aspirated and the cells are fixed in 4% paraformaldehyde (PFA) containing PBS + 0.2% TX-100. Next, PFA is aspirated, cells are washed two times with PBS plus 0.2% TX-100 and the cells are blocked for 1 hr at room temperature (blocking buffer: LiCOR Blocking Buffer plus 0.2% TX-100). This is followed by aspiration and staining with Alexa-488 conjugated-phospho-rpS6 Ser235/236 antibody for 2 hours at room temperature (Cell Signaling Technology # 4803, 1:50 dilution in blocking buffer). Cells are washed two times with PBS plus 0.2% TX-100, and stained with 10 uM propidium iodide (PI) for 20-25 minutes for cell number measurement (1:500 dilution of Hoescht staining is also added for IN Cell imaging). The plates are scanned on the Acumen Explorer laser scanning instrument (TTP Labtech) using the 488nm laser for simultaneous excitation of the Alexa-488 and PI. The fluorescence emission from the Alexa-488 conjugated rpS6 phospho-235/236 antibody staining is selected using a […] band pass filter. Fluorescence emission from the PI stain is selected using a 575-640 nm band pass filter. The normalized phospho-S6 staining is calculated as the ratio of the integrated Alexa 488 intensity divided by the integrated PI intensity for the single concentration rapamycin control (7.5 nM) and DMSO columns. […] Inhibition of the pathway is defined based on the normalized phospho-S6 intensity in rapamycin treated cells. […]
row,SMILES,"activity change, negative = inhibition [%]"
1,O=C(Nc1ccccc1)c1cc([N+](=O)[O-])ccc1Cl,-10
2,OCC1O[C@H](O)C(Cl)C(O)C1O (stereo not given in full),3.8
3,O=C(O)c1cc([N+](=O)[O-])ccc1NCCCc1ccccc1,0.373
4,Oc1ccc(C2CNCc3sccc32)cc1O (stereo not given),-3.43
5,NCCCS(=O)(=O)O,-0.373
6,CNc1ncnc2c1ncn2[C@@H]1O[C@H](CO)[C@@H](O)[C@H]1O,2.14
7,CN(C)C(N)=NCCC[C@H](N)C(=O)O,7.33
8,O=C(O)/C=C/C(O)c1ccc(Cl)cc1 (stereo not given),-0.93
9,Cc1cc(NC(=O)Nc2ccc3c(ccn3C)c2)sn1,6.4
10,O=C(O)[C@@H]1C[C@H](C(=O)O)N1,5.2
11,N.N.N.N.N.N.N.N.N.N.N.N.N.N.O.O.[Ru+4].[Ru+5].[Ru+5],6.52
12,Brc1c(Br)c(Br)c2n[nH]nc2c1Br,2.63
13,CO/N=C(\C(=O)N[C@@H]1C(=O)N2C(C(=O)O)=C(COC(C)=O)CS[C@H]12)c1csc(N)n1,2.4
14,CC(C)ON([C@@H](C(=O)NO)C(C)C)S(=O)(=O)c1ccc(-c2ccccc2)cc1,-20.5
15,C=CC(=O)c1ccc(CCCCCC)cc1,5.2
16,C#CCN1C(C)=C(C(=O)OC)C(c2cccc([N+](=O)[O-])c2)C(C(=O)OCC)=C1C (stereo not given),4.18
17,CSc1ccccc1N1CCN(CCCCCC(=O)NC2CCCc3ccccc32)CC1 (stereo not given),-6.07
18,N#C/C(=C\c1ccc(O)c(O)c1)C(=O)NCc1ccccc1,5.91
19,O=c1[nH]c2cc(Cl)c(Cl)cc2[nH]c1=O,4.63
20,Oc1cc2c(cc1O)CN(C(=S)NCCc1ccc(Cl)cc1)CCC2,6.22

row,SMILES,"activity change, negative = inhibition [%]"
1,CNC(=O)[C@H]1O[C@@H](n2cnc3c(NCc4ccc(N)cc4)ncnc32)[C@H](O)[C@@H]1O,1.2
2,CCNC(=O)[C@H]1O[C@@H](n2cnc3c(N)nc(NCCc4ccc(CCC(=O)O)cc4)nc32)[C@H](O)[C@@H]1O,1.53
3,N[C@@H](CC(=O)O)C(=O)O,5.84
4,Nc1ncnc2c1c(I)cn2[C@@H]1C[C@H](N)[C@@H](O)[C@H]1O,-12.9
5,OC[C@H]1O[C@@H](n2cnc3c(Nc4ccccc4)ncnc32)[C@H](O)[C@@H]1O,14.8
6,NCCNC(=O)c1ncsc1-c1cccc(F)c1,4.18
7,Cc1ccc(C(=O)O[C@H](C(=O)O)[C@@H](OC(=O)c2ccc(C)cc2)C(=O)O)cc1 (tested in a mixture with another compound),1.15
8,CC(C)(C=O)Cc1cc(C(C)(C)C)c(O)c(C(C)(C)C)c1,7.16
9,COC(=O)c1c(C)[nH]c(C)c1C(=O)c1ccccc1Cc1ccccc1,4.31
10,NC(=S)c1ccc[n+]([C@@H]2O[C@@H](COP(=O)([O-])OP(=O)(O)OC[C@H]3O[C@@H](n4cnc5c(N)ncnc54)[C@H](OP(=O)(O)O)[C@@H]3O)C(O)C2O)c1 (stereo not given in full),0.758
11,NC(=O)C(=O)O,3.91
12,Cc1ccccc1CNc1ncnc2c1ncn2C1OC(CO)C(O)C1O (stereo not given),0.483
13,O=C(O)[C@@H]1C[C@@H](C(=O)O)N1,6.54
14,N#C/C(=C\c1ccc(O)c(O)c1)C(=O)c1ccc(O)c(O)c1,5.68
15,CCCN(CC1CC1)c1nc(C)nc(Nc2c(Cl)cc(Cl)cc2Cl)c1Cl,3.34
16,CC(C)CC(NP(=O)(O)O[C@@H]1O[C@@H](C)[C@H](O)[C@@H](O)[C@H]1O)C(=O)NC(Cc1c[nH]c2ccccc12)C(=O)O (stereo not given in full),-3.87
17,Cn1cc(C2=C(c3ccc(Cl)cc3Cl)C(=O)NC2=O)c2ccccc21,5.97
18,NCCCCCCCCCCN,2.98
19,Ic1ccc(N2CCN(Cc3c[nH]c4ncccc34)CC2)cc1,-19.3
20,COc1cc(OC)c(/C=C2/C(=O)Nc3ccccc32)c(OC)c1,-24.5
